Results: PubChem BioAssay (NCATS)
Records with an inconclusive call do not appear. Calls of active or inactive are those of the source. The call rests on the fitted dose curve; in most records, active means well fitted inhibition curve with a large enough effect; inconclusive means small, poorly fitted or top-dose-only effect; inactive means flat fitted curve, though single readings scatter.

Key:
TAB165 = assay: qHTS profiling for inhibitors of Plasmodium falciparum proliferation (AID 504749);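 further: 0% = DMSO vehicle and full inhibition = artemisinin control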; details: P. falciparum in erythrocytes, SYBR Green DNA, 72 h; series mostly up to 28.7 µM
Method in brief: (§1)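 Three-day growth assay of blood-stage parasites in erythrocytes (0.3% parasitemia, 2.5% hematocrit) at 37 C, 5% CO2, quantified by SYBR Green DNA staining after overnight detergent lysis.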

W2 = assay: as above; details: P. falciparum in erythrocytes, SYBR Green DNA, 72 h; series mostly up to 28.7 µM
Method in brief: as §1

CRL-7250 = normal cell line; assay: Cytotoxic Profiling of Annotated Libraries Using Quantitative High-Throughput Screening (AID 1296008); details: Five cell lines viability, CellTiter-Glo ATP luminescence, 48-72 h; max response: stronger effect = lower value; on max response: on the % scale 0 is the no-effect control and ±100 the full control effect
Method in brief: (§2)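 Cytotoxicity was measured as CellTiter-Glo ATP luminescence, read after 10 min at room temperature. Compound treatment of the cells lasted 48 or 72 hr at 37 degrees Celsius in a qHTS format.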

HEK293 = assay: as above; details: Five cell lines viability, CellTiter-Glo ATP luminescence, 48-72 h; max response: stronger effect = lower value
Method in brief: as §2

HaCat [1] = assay: as above; details: Five cell lines viability, CellTiter-Glo ATP luminescence, 48-72 h; max response: stronger effect = lower value
Method in brief: as §2

KB-3-1 = assay: as above; details: Five cell lines viability, CellTiter-Glo ATP luminescence, 48-72 h; max response: stronger effect = lower value
Method in brief: as §2

NIH3T3 = assay: as above; details: Five cell lines viability, CellTiter-Glo ATP luminescence, 48-72 h; max response: stronger effect = lower value
Method in brief: as §2

HACAT [2] = assay: qHTS assay to identify novel small-molecules to repurpose for Merkel cell carcinoma treatment (AID 1296009); details: MCC and control cell lines, CellTiter-Glo viability, 72 h; at 44.8 µM (top of the series) unless noted
Method in brief: (§3)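 After compound transfer in DMSO, plates were kept 72 hr at 37 degree celsius. Luminescent ATP signal from CellTiter-Glo served as viability measure, normalized against DMSO and no-cell controls.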

HEK293T = assay: as above; details: MCC and control cell lines, CellTiter-Glo viability, 72 h; at 44.8 µM (top of the series)
Method in brief: as §3
Further: nearly all actives have a fitted effect of over 60% in size.

c1cc2c(c(N3CCNCC3)c1)OCCO2
inactive: Potency (TAB165) | Potency (W2) | max response (CRL-7250) -0.883% | max response (HEK293) -10.2% | outcome (HaCat [1]) | max response (KB-3-1) -5.14% | max response (NIH3T3) 1.17% | outcome (HACAT [2])

CCCCC1C(=O)NC(=O)N(C2CCCCC2)C1=O (configuration not stated)
inactive: max response (CRL-7250) -13.7% | max response (HEK293) 0.515% | outcome (HaCat [1]) | max response (KB-3-1) 2.39% | max response (NIH3T3) -9.24% | outcome (HACAT [2])

CCCCCCCCC(=O)NCc1ccc(O)c(OC)c1
inactive: Potency (TAB165) | Potency (W2) | max response (CRL-7250) -16.7% | max response (HEK293) -94.9% | max response (HaCat [1]) -25.6% | max response (KB-3-1) -3.93% | max response (NIH3T3) -70.4%

CCN(CC)C(C)C(=O)c1ccccc1 (configuration not stated)
inactive: Potency (TAB165) | Potency (W2) | max response (CRL-7250) -0.537% | max response (HEK293) -27.4% | outcome (HaCat [1]) | max response (KB-3-1) -1.49% | max response (NIH3T3) -1.81% | outcome (HACAT [2])

COc1ccc(CN2CCNCC2)c(OC)c1OC
inactive: Potency (TAB165) | max response (CRL-7250) 0.0195% | max response (HEK293) -9.25% | outcome (HaCat [1]) | max response (KB-3-1) 5.8% | max response (NIH3T3) 1.76% | outcome (HACAT [2])

Oc1c(Br)cc(Br)cc1Br
inactive: Potency (TAB165) | Potency (W2) | max response (CRL-7250) -10.6% | max response (HEK293) 2.8% | max response (HaCat [1]) -13% | max response (KB-3-1) -5.6% | max response (NIH3T3) -1.39%

COP(=S)(OC)Oc1ccc(Sc2ccc(OP(=S)(OC)OC)cc2)cc1
inactive: Potency (TAB165) | Potency (W2) | max response (CRL-7250) -0.305% | max response (HEK293) 3.86% | max response (HaCat [1]) -8.51% | max response (KB-3-1) 1.06% | outcome (NIH3T3)

Cc1ccc(N=CN(C)C=Nc2ccc(C)cc2C)c(C)c1
inactive: Potency (TAB165) | Potency (W2) | max response (CRL-7250) -6.67% | outcome (HEK293) | max response (HaCat [1]) -15.3% | max response (KB-3-1) 1.07% | outcome (NIH3T3) | outcome (HEK293T)

NCc1cccnc1
inactive: Potency (TAB165) | Potency (W2) | max response (CRL-7250) -13.7% | max response (HEK293) -4.51% | outcome (HaCat [1]) | max response (KB-3-1) -3.91% | max response (NIH3T3) 3.43% | outcome (HACAT [2])

CN(C)CCc1c[nH]c2ccc(O)cc12
inactive: max response (CRL-7250) 4.21% | max response (HEK293) -2.05% | outcome (HaCat [1]) | max response (KB-3-1) 2.29% | outcome (NIH3T3) | outcome (HACAT [2]) inactive [at 92 µM]
